# From PubChem BioAssay AID720541 (National Center for Advancing Translational Sciences (NCATS), 2013)
# The campaign covered roughly 1,300 compounds. About 420 (32%) were called active. Inconclusive results (about 32%) are left out. The list shows a part of the results. Unmarked numbers belong to inactive results. Calls follow the shape of the dose curve; as a rule, active = well fitted inhibition curve with a large enough effect; inconclusive = small, poorly fitted or top-dose-only effect; inactive = no such curve, though single readings can be large or run the other way.
# Molecular target: C-terminal-binding protein 1 (Homo sapiens) (UniProt Q13363)
# Test: qHTS for Inhibitors of the Phosphatase Activity of Eya2: Carboxyl-terminal binding protein (CtBP) Counterscreen for Cherry-picked Compounds; also: nearly all actives have a fitted effect of over 65% in size
# Conditions: purified protein-protein binding, AlphaScreen, 3 h; series mostly up to 46.1 µM; activity change, negative = inhibition: at the top concentration
# Outline: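 Cherry-picked compounds (final 2.5 nM–46 uM) were incubated 2 h at RT with 25 nM CtBP-6xHIS and 25 nM GST-E1A. Alpha beads (20 ug/mL) were then added for 1 h, light-protected; DMSO and E1A peptide inhibitor wells set the normalization.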
# % is scaled to controls: 0 for no effect and ±100 for the full control effect; potency is read from the fitted curve at half-maximal effect.
Compound,"activity change, negative = inhibition",Potency
Cn1c(=O)c(N)c2c3c(c(Br)ccc31)C(=O)c1ccccc1-2,–,9.53 µM (active)
COc1ccc(-n2c(SCC(=O)Nc3cc(C(=O)O)ccc3C)nc3ccccc3c2=O)cc1Cl,–,8.49 µM (active)
Cc1cccc2cn[nH]c12,3.72%,–
O=C(Oc1ccc(=O)n(-c2ccccc2)n1)c1ccc(F)cc1,7.08%,–
CC(C)c1ccc(C2c3[nH]c4ccccc4c3C[C@H]3C(=O)N(c4ccccc4C(=O)N4CCC[C@H]4C(=O)O)C(=O)N23)cc1 (some centres not stated),-23.3%,–
Cc1ccc(/C=C/C(=O)Nc2ccc(N(C)C)cc2)o1,–,15.1 µM (active)
CN(C)c1ccc(C=C2C=Cc3ccccc32)cc1,–,7.57 µM (active)
O=C1C(Nc2cccc(O)c2)=C(N2CCCCC2)C(=O)c2ccccc21,–,19 µM (active)
Oc1ccc(Cl)cc1CNc1cccc2cccnc12,–,5.36 µM (active)
COc1ccc(OC)c(NC(=O)CSc2nc(-c3ccccc3)cc(=O)[nH]2)c1,-21.4%,–
Cc1ccc(C(=O)Oc2ccc(N3C(=O)CCC3=O)c(C)c2)cc1,-13.3%,–
Cc1nc(COC(=O)c2c(C)nn(-c3ccccc3)c2C)cs1,5.54%,–
O=S(=O)(Nc1nnc(-c2ccccc2)s1)c1ccc(Cl)cc1,–,16.9 µM (active)
COc1cc(OC)c(OC)cc1/C=C1\CC(C)C/C(=C\c2cc(OC)c(OC)cc2OC)C1=O (configuration not stated),-29.9%,–
C[C@H](CCC(=O)NCC(=O)O)[C@H]1CC[C@H]2[C@@H]3[C@H](O)C[C@@H]4C[C@H](O)CC[C@]4(C)[C@H]3C[C@H](O)[C@]12C,2.71%,–
COc1ccc(N(CC(=O)Nc2nc3ccc(C)cc3s2)S(=O)(=O)c2c(C)nn(C)c2C)cc1,-8.97%,–
Nn1c(SCC(=O)Nc2ccc3c(c2)OCCO3)nnc1-c1ccccn1,–,15.1 µM (active)
O=C(COC(=O)c1cc(=O)[nH]c2ccccc12)Nc1cccc(S(=O)(=O)N2CCOCC2)c1,-20.2%,–
CCn1c(C)cc(/C=C2/SC(=O)N(C(C)C(=O)OC)C2=O)c1C (configuration not stated),-12.7%,–
O=C(/C=C/c1ccccc1)Oc1ccc(C(=S)N2CCOCC2)cc1,–,0.239 µM (active)
COc1ccc(-c2coc3cc4oc(=O)c(CC(=O)O)c(C)c4cc23)cc1,–,13.5 µM (active)
CC1=CC(C)(C)n2c(O)c(C3=NC(=S)NC3=O)c3cc(OC(=O)c4cccc5ccccc45)cc1c32,-29.4%,–
Cc1nn(C)c(Cl)c1CN1CCCC(CO)(Cc2cccc(Cl)c2)C1 (configuration not stated),2.96%,–
COC(=O)C(Sc1ccc(Cl)cc1)C1SC(=S)N(Cc2ccccc2)C1=O (configuration not stated),-28.7%,–
COc1cc(N(C)C)ccc1/C=C1\C=Cc2ccccc21,–,8.49 µM (active)

Compound,"activity change, negative = inhibition",Potency
COc1ccccc1C(CCNCc1ccc(N(C)C)cc1)c1ccc(OC(C)C)cc1 (configuration not stated),–,6.01 µM (active)
COc1ccc2c(c1)sc1nc(=O)ccn12,-21.2%,–
Cc1ccc(CNC(=O)C2CCN(S(=O)(=O)c3ccc4nc5c(c(C(=O)O)c4c3)CC(C)CC5)CC2)cc1 (configuration not stated),–,10.7 µM (active)
CN(C)c1ccc(C(=C2C=CC(=[N+](C)C)C=C2)c2ccc(N(C)C)cc2)cc1,–,3.79 µM (active)
CC(=O)Nc1ccc(S(=O)(=O)NC2=C(N3CCN(Cc4ccccc4)CC3)C(=O)c3ccccc3C2=O)cc1,–,16.9 µM (active)
O=C(O)c1ccc2c(c1)C(=O)N(c1cccc(-c3nc4ccccc4s3)c1)C2=O,-6.77%,–
O=S(=O)(NCCSCc1ccc(Cl)c(Cl)c1)c1ccc2c(c1)OCCO2,-3.24%,–
Cc1ccccc1OCCn1cc(C(=S)N2CCN(C)CC2)c2ccccc21,–,15.1 µM (active)
COC(=O)c1ccc(NC(=O)CSc2nc(=O)n3cccc(C)c3n2)cc1,–,13.5 µM (active)
CCC(=O)c1cn(CC(=O)Nc2c(C)cccc2C)c2ccccc12,5.57%,–
C#Cc1cccc(NC(=O)CSc2nnc(-c3ccc(C(F)(F)F)cn3)o2)c1,–,15.1 µM (active)
Cc1cc(O)c(-c2cc(O)c(C)cc2O)cc1O,-27.2%,–
COCCNC(=O)c1cccc(OC2CCN(Cc3ccc(F)cc3OC)CC2)c1,0.126%,–
CN(C1=C(N2CCCCC2)C(=O)c2ccccc2C1=O)c1ccccc1,–,1.9 µM (active)
COc1cc(NC(=O)c2cccs2)c(OC)cc1NC(=O)CCn1nnc2ccccc21,–,12 µM (active)
Cc1ccc(C(=O)N/C(=C\c2ccco2)C(=O)NCCCn2ccnc2)cc1,–,3.79 µM (active)
O=C(O)c1ccccc1-c1ccccc1C(=O)Nc1ccc2c(c1)[nH]c(=O)c1ccccc12,–,7.57 µM (active)
O=c1cc(CSc2ccc(Cl)cc2)nc(-c2ccccn2)[nH]1,–,2.13 µM (active)
O=C(Nc1ccccc1)C(Cl)C(=O)c1ccccc1 (configuration not stated),-7.71%,–
Nc1ccc(N2CCCCC2)c2nonc12,–,6.75 µM (active)
CC(=O)Nc1ccc(OC(=O)c2cc3cc(Br)ccc3oc2=O)cc1,–,6.75 µM (active)
Cn1ccc2c(N3CCCC3)cc3c(c21)C1CCC3C1 (configuration not stated),–,15.1 µM (active)
CSc1nnc2c(n1)OC(C)=Nc1ccccc1-2,–,12 µM (active)
Nc1nc2c(c(=O)[nH]1)C(c1ccccc1)C1=C(N2)c2ccccc2C1=O (configuration not stated),–,1.69 µM (active)
O=c1c2ccccc2nnn1CSc1nnc(C2COc3ccccc3O2)n1-c1ccccc1 (configuration not stated),-10.6%,–

Compound,"activity change, negative = inhibition",Potency
CCOC(=O)c1[nH]c2ccc(C(=O)OC)cc2c1C(=O)OCC,–,10.7 µM (active)
Cc1ccc(OCC(=O)Nc2cc(NC(=O)COc3ccc(C)c(C)c3)cc(C(=O)O)c2)cc1C,-20.5%,–
COc1cc(OC)c(OC)cc1/C=C/c1nccc2ccccc12,–,7.57 µM (active)
COc1cc(CNCc2ccccn2)ccc1OCC(=O)NC1CCCCC1,-40.3%,–
COc1cc2c(cc1OC)-c1cc(Nc3ccc(C)cc3)nc(=O)n1CC2,–,4.26 µM (active)
Cc1cnc2ccc(I)cc2c1/C=C/c1ccc(N(C)C)cc1,–,10.7 µM (active)
COc1cc(/C=C2\SC(=S)N(CCC(=O)Nc3cccc(O)c3)C2=O)cc(OC)c1OC,-14.7%,–
O=C(NN1C(=O)/C(=C/C=C/c2ccco2)SC1=S)c1ccncc1,–,12 µM (active)
COC(=O)c1sc2cc(C(F)(F)F)cnc2c1-c1cccnc1,2.52%,–
O=[N+]([O-])c1ccc(/C=C2\C=Cc3ccccc32)cc1,–,7.57 µM (active)
O=C1/C(=C\c2cccc([N+](=O)[O-])c2O)SC(=S)N1Cc1ccccc1,–,8.49 µM (active)
O=C(/C=C/c1cccc([N+](=O)[O-])c1)Nc1cccc(NC(=O)c2cccs2)c1,-26.4%,–
COc1ccc(N2CCN(C(=O)Cc3ccc(Cl)cc3)CC2)cc1,-20.1%,–
Cc1cc(=O)n2nc(N3CCCC(C(=O)Nc4ccc(C)c(C)c4)C3)sc2n1 (configuration not stated),-39.8%,–
Cc1cc(C)c(OCCCCN(C)Cc2ccccc2)c(C)c1,58.5%,–
COc1ccc(C(=O)N2CCOCC2)cc1S(=O)(=O)N1CCCc2ccccc21,-3.75%,–
CCOC(=O)NNc1nncc2ccccc12,10.1%,–
Cc1nc2c(C(=O)Nc3ccc(N4CCCC(O)C4)cc3)snc2c(=O)[nH]1 (configuration not stated),-14.4%,–
Cc1ccc(Nc2nc(N)nc(CSc3nnc(C)s3)n2)cc1,-28.6%,–
COc1ccc2c(c1)C=C/C2=C\c1ccc(N(C)C)cc1,–,6.75 µM (active)
COc1cc(NC(=O)c2ccccc2Cl)ccc1NC(=O)c1cccs1,5.26%,–
O=C1/C(=C/c2ccco2)SC(=S)N1c1cccnc1,–,15.1 µM (active)
Brc1ccc(CSc2ccc3nnc(-c4ccccn4)n3n2)cc1,–,13.5 µM (active)
O=C(C1CCN(c2nnc(-n3cccc3)s2)CC1)N1CCOCC1,3.78%,–
Cc1cccc(NC(=S)NC(=O)c2ccco2)n1,–,10.7 µM (active)

Compound,"activity change, negative = inhibition",Potency
COc1cc(OC)c(OC)cc1CCC(C)NCCC(c1ccccc1)c1ccccc1 (configuration not stated),–,13.5 µM (active)
CN(C)c1ccc(/C=C2\C(Cl)=Cc3ccccc32)cc1,–,6.75 µM (active)
CC(=O)Oc1ccc(N2C(=O)c3cccc4c([N+](=O)[O-])ccc(c34)C2=O)cc1,-18.6%,–
O=C(CCS(=O)(=O)c1ccc(Br)cc1)N1CCCCCC1,6.61%,–
COc1ccc(C(=O)C2CCCN(C(=O)c3cccc(N(C)C)c3)C2)cc1OC (configuration not stated),-16.2%,–
O=C(COC(=O)c1cc(S(=O)(=O)N2CCOCC2)ccc1O)Nc1ccc2c(c1)OCO2,-29.9%,–
Cc1ccc2c(/C=C/c3ccc(N(C)C)cc3)c(C)cnc2c1,–,10.7 µM (active)
CN(C)c1ccc(C2C=Cc3ccccc32)c2ccccc12 (configuration not stated),–,9.53 µM (active)
O=S(=O)(c1ccccc1)[C@@]1(c2ccccc2)C[C@@H]2ON=C(c3cccc(-c4ccccc4)c3)[C@@H]2C1,-6.8%,–
CN1C=C/C(=C\c2cc[n+](C)c3ccccc23)c2ccccc21,–,15.1 µM (active)
O=S(=O)(O)c1ccc2c(N=Nc3ccc(S(=O)(=O)O)c4ccccc34)c(O)c(S(=O)(=O)O)cc2c1,–,9.53 µM (active)
CCc1nc2ccc(C(=O)NCCCN(C)C)cn2c1N(C)Cc1ccc(OC)cc1,-3.62%,–
Cc1cc(/C=C2\C(=N)N3N=C(CC(=O)N4CCOCC4)SC3=NC2=O)c(C)n1Cc1ccccc1,-9.67%,–
CSCc1cc(N(C)c2ccccc2)nc(-c2ccccn2)n1,–,13.5 µM (active)
O=C(Nc1ccon1)c1ccc(N2CCCCC2)c([N+](=O)[O-])c1,-18%,–
Cc1c(CC(=O)N[C@@H](C)C(=O)O)c(=O)oc2cc3occ(-c4ccccc4)c3cc12,–,6.75 µM (active)
O=c1cc(Nc2ccc3c(c2)OCO3)[nH]c(=O)n1-c1ccc(Br)cc1,-29.6%,–
CCOc1cc(C(=O)NC(C)CCc2ccccc2)cc(OCC)c1OCC (configuration not stated),94%,–
Cc1ccc(Nc2nc(-c3cccnc3)nc3ccccc23)cc1,-23.4%,–
CCOc1ccc(S(=O)(=O)NCc2ccc(C)cc2)c2cccnc12,-4.12%,–
COc1ccc(Br)cc1CNC(=O)c1ccc2c(c1)N(C)CCS2,-24.5%,–
Cn1c(=O)cc2c3c(c(N4CCCCC4)ccc31)C(=O)c1ccccc1-2,–,3.79 µM (active)
